Values joined by “and” are separate entries in the source; they are usually repeats but may differ in a detail not shown here. Equal entries are not always repeated. Among all 5,500 compounds or so, about 2,000 (36%) were called active. Inconclusive results (about 18%) are left out. Cut-off read from the data, not from the text of the source: active = normalized growth mostly below about 0.91 (no sharp cut-off); inconclusive = no clear call, values can overlap the other calls; inactive = mostly above about 0.92. Some of the results follow.
Assay: chemical genetic growth profiling, strain panel (AID 1159580);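 note: tested at 20 µM; growth read once vehicle control cultures reached saturation at 30 °C; 1 = growth at the plate median or of vehicle wells; lower values mean less growth of the strain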
Conditions: S. cerevisiae deletion strains, growth OD

Measured: normalized growth

CNC1(C)C2CCC(C2)C1(C)C (stereo unspecified)
inactive: locus YAL013W, strain DEP1, active compounds read low 0.982 | locus YAL021C, strain ccr4, active compounds read low 0.97 | locus YAL026C, strain drs2, active compounds read low 1 | locus YAL030W, strain snc1, active compounds read low 1 | locus YAL040C, strain CLN3, active compounds read low 1 | locus YBL061C, strain skt5, active compounds read low 0.998 | locus YBR009C, strain hhf1, active compounds read low 0.993 | locus YBR021W, strain FUR4, active compounds read low 1.03 | locus YBR023C, strain chs3, active compounds read low 0.981 | locus YBR171W, strain sec66, active compounds read low 0.986 | locus YBR229C, strain ROT2, active compounds read low 0.961 | locus YBR231C, strain swc5, active compounds read low 0.982 | locus YBR279W, strain paf1, active compounds read low 0.986 | locus YCL011C, strain gbp2, active compounds read low 0.996 | locus YCL016C, strain dcc1, active compounds read low 0.977 | locus YCL029C, strain bik1, active compounds read low 0.991 | locus YCL061C, strain MRC1 (second series), active compounds read low 0.999 | locus YCL061C, strain MRC1, active compounds read low 0.989 | locus YCL069W, strain vba3, active compounds read low 0.997 | locus YCR088W, strain abp1, active compounds read low 0.994 | locus YDL005C, strain med2, active compounds read low 0.992 | locus YDL035C, strain GPR1, active compounds read low 0.993 | locus YDL040C, strain nat1, active compounds read low 0.997 | locus YDL074C, strain BRE1, active compounds read low 0.957 | locus YDL101C, strain DUN1, active compounds read low 0.969 | locus YDL134C, strain PPH21, active compounds read low 0.989 | locus YDL185W, strain tfp1, active compounds read low 0.968 | locus YDL192W, strain arf1, active compounds read low 0.996 | locus YDR001C, strain nth1, active compounds read low 0.996 | locus YDR069C, strain doa4, active compounds read low 1.02 | locus YDR101C, strain arx1, active compounds read low 1.01 | locus YDR137W, strain rgp1, active compounds read low 0.987 | locus YDR150W, strain NUM1, active compounds read low 0.977 | locus YDR159W, strain sac3, active compounds read low 0.994 | locus YDR162C, strain NBP2, active compounds read low 0.913 | locus YDR195W, strain ref2 1 | locus YDR297W, strain sur2, active compounds read low 0.993 | locus YDR318W, strain mcm21, active compounds read low 1.03 | locus YDR334W, strain swr1, active compounds read low 1 | locus YDR335W, strain msn5, active compounds read low 0.999 | locus YDR363W, strain ESC2, active compounds read low 0.993 | locus YDR388W, active compounds read low 1.01 | locus YDR392W, strain spt3, active compounds read low 0.93 | locus YDR502C, strain sam2, active compounds read low 0.984 | locus YEL003W, strain gim4, active compounds read low 1 | locus YEL037C, strain rad23, active compounds read low 0.995 | locus YEL061C, strain CIN8 (second series), active compounds read low 1 | locus YEL061C, strain CIN8, active compounds read low 0.982 | locus YER002W, strain NOP16, active compounds read low 1 | locus YER015W, strain faa2, active compounds read low 1 | locus YER016W, strain bim1, active compounds read low 0.997 | locus YER110C, active compounds read low 0.993 | locus YER111C, strain swi4, active compounds read low 1 | locus YER155C, strain BEM2 (second series), active compounds read low 0.995 | locus YER155C, strain BEM2, active compounds read low 0.987 | locus YER167W, strain BCK2, active compounds read low 1 | locus YFR010W, strain ubp6, active compounds read low 0.993 | locus YGL078C, strain dbp3, active compounds read low 0.992 | locus YGL086W, strain mad1, active compounds read low 1.01 | locus YGL167C, strain pmr1, active compounds read low 0.993 | locus YGL173C, strain kem1, active compounds read low 0.995 | locus YGL227W, strain vid30, active compounds read low 0.987 | locus YGL240W, strain doc1, active compounds read low 0.985 | locus YGL248W, strain PDE1, active compounds read low 0.982 | locus YGL253W, strain hxk2, active compounds read low 1 | locus YGR078C, strain PAC10, active compounds read low 0.978 | locus YGR135W, strain pre9, active compounds read low 0.96 | locus YGR229C, strain SMI1, active compounds read low 0.987 | locus YGR252W, strain gcn5, active compounds read low 1.08 | locus YHR013C, strain ard1, active compounds read low 0.982 | locus YHR027C, strain rpn1, active compounds read low 0.999 | locus YHR030C, strain SLT2, active compounds read low 0.996 and 0.974 | locus YHR079C, strain IRE1 (second series), active compounds read low 0.998 | locus YHR079C, strain IRE1, active compounds read low 0.941 | locus YHR094C, strain hxt1, active compounds read low 0.999 | locus YHR129C, strain ARP1, active compounds read low 0.99 | locus YHR142W, strain chs7, active compounds read low 0.974 | locus YHR200W, strain rpn10, active compounds read low 1 | locus YIL066C, strain RNR3, active compounds read low 0.989 | locus YIL073C, strain SPO22, active compounds read low 1.04 | locus YIL125W, strain kgd1, active compounds read low 0.989 | locus YIR030C, strain dcg1, active compounds read low 0.991 | locus YJL092W, strain hpr5, active compounds read low 0.991 | locus YJL095W, strain BCK1 (second series), active compounds read low 0.996 | locus YJL095W, strain BCK1, active compounds read low 0.996 and 0.958 | locus YJL115W, strain asf1, active compounds read low 0.993 | locus YJL129C, strain trk1, active compounds read low 0.976 | locus YJL134W, strain LCB3, active compounds read low 0.988 | locus YJL154C, strain vps35, active compounds read low 0.994 | locus YJL164C, strain tpk1, active compounds read low 0.985 | locus YJL166W, strain qcr8, active compounds read low 0.991 | locus YJL168C, strain set2, active compounds read low 0.993 | locus YJL187C, strain SWE1 (second series), active compounds read low 0.967 | locus YJL187C, strain SWE1, active compounds read low 0.995 | locus YJR043C, strain POL32, active compounds read low 1.02 | locus YJR066W, strain TOR1, active compounds read low 0.981
